T cruzi growth-1: T. cruzi intracellular proliferation inhibitors, primary screen, cell-based, beta-gal Tulahuen parasites, NIH3T3 host, luminescence; T. cruzi beta-gal in NIH3T3, GalScreen luminescence, 90 h; inhibition, % at 8.34 µM; hit rate 5.9% among 77,000;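 active means mean inhibition above about 93%, with at least 55% of replicates each passing it, limit read from the data, passing the limit was not always enough; inconclusive means only one of those two conditions holds; inactive means neither condition holds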
Pf Dd2 growth: P. falciparum Dd2 growth inhibitors, primary screen, SYBR Green fluorescence, single dose replicates; 72 h; active compounds read low; activity change, % at 10 µM; hit rate 2.3% among 94,000; AID 1159554, 2015; in the data active means activity change below about -80%; inconclusive means no clear call, values can overlap the other calls
C diff growth: C. difficile growth inhibitors, primary screen, HTS; Clostridium difficile clinical isolate growth, OD600, 24 h; active compounds read low; growth activity, negative = inhibition, % at 16 µg/mL (by protocol); hit rate 0.25% among 86,000; AID 1259249, 2017;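 active means mean growth activity at or below -80% and every replicate also at or below -80%; inconclusive means mean at or below -80% but some replicate above -80%; inactive means mean growth activity above -80%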;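 further: 0% = DMSO wells and -100% = levofloxacin 16 µg/mL wells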
T cruzi growth-2: T. cruzi intracellular proliferation inhibitors, confirmation, cell-based, NIH3T3 host, beta-gal parasite, luminescence, cherry-pick; AID 651739, 2012; shares compounds with T cruzi growth-1; T. cruzi beta-gal in NIH3T3, GalScreen luminescence, 90 h; hit rate 72% among 5,600; inhibition, % at 8.35 µM;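 active means mean replicate inhibition above about 95% and at least 55% of replicates individually reaching it, limit read from the data; inconclusive means only one of the two criteria is met; inactive means neither criterion is met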
T cruzi growth-3: inhibitors of intracellular T. cruzi replication, confirmation, NIH3T3 host cells, beta-gal parasites, cherry-pick, set 2; inhibition, % at 2.09 µM; hit rate 21% among 5,600; T. cruzi beta-gal in NIH3T3, GalScreen luminescence, 90 h; shares compounds with T cruzi growth-1;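 active means mean inhibition above about 95%, with at least 55% of replicates also reaching it, limit read from the data; inconclusive means meets just one of the two conditions; inactive means meets neither condition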;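 further: plate controls were neutral control median for no effect and positive control median for full effect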
NIH3T3 tox: cytotoxicity in mouse NIH/3T3 fibroblasts, confirmation, cytotoxicity control for T. cruzi proliferation inhibitor project, cell-based, cherry-pick, single point; shares compounds with T cruzi growth-1; NIH/3T3 viability, CellTiter-Glo ATP luminescence, 90 h; cytotoxicity (signal decrease), % at 8.35 µM; hit rate 14% among 5,600;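 active means mean signal decrease across replicates above about 35% based on untreated-well scatter, with enough replicates individually passing, limit read from the data; inconclusive means no rule stated though some were filed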;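 further: 0% = median of neutral control wells and 100% = median of positive control wells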
3T3 cytotox 2: NIH/3T3 fibroblast cytotoxicity, confirmation, cytotoxicity control, cell-based, cherry-pick, single point, set 2; shares compounds with T cruzi growth-1; NIH/3T3 viability, CellTiter-Glo ATP luminescence, 90 h; inhibition, % at 24.9 µM; hit rate 56% among 5,600;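 active means mean loss of cell viability signal at or above a set limit, and enough replicates individually reaching it; inconclusive means meets only the mean limit or only the replicate share; inactive means meets neither condition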;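 further: 0% = median of neutral control wells and 100% = median of positive control wells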
An asterisk follows results filed as active; ? = inconclusive; / = no result given; + = active, no number. Compounds with a hit are over-represented: about 6.8% of the library has one in this group of screens.

SMILES	T cruzi growth-1	Pf Dd2 growth	C diff growth	T cruzi growth-2	T cruzi growth-3	NIH3T3 tox	3T3 cytotox 2
CCS(=O)(=O)Nc1ccc2c(c1)C(=O)N(C)C[C@@H](OC)[C@@H](C)CN(C(=O)CN(C)C)[C@@H](C)CO2	7	3	-4	/	/	/	/
CC(C)CC#Cc1cnc2c(c1)C(=O)N([C@@H](C)CO)C[C@@H](C)[C@H](CN(C)Cc1ccc(F)cc1)O2	?	-51	6	104*	32	25	105*
COc1cccc(S(=O)(=O)N2C[C@H](O)COC[C@@H]3O[C@H](CC(=O)NCCCN4CCOCC4)CC[C@H]32)c1	-33	/	-7	/	/	/	/
C[C@H](CO)N1C[C@H](C)[C@H](CN(C)C(=O)Nc2cccc(F)c2)OCc2ccccc2-c2c(n(C)c3ccccc23)C1=O	-19	-35	/	/	/	/	/
CC=Cc1ccc2n(c1=O)C[C@H]1[C@H](CO)[C@@H](C(=O)NCC(F)(F)F)N(C(=O)c3cccnc3)[C@@H]21 (mixture of isomers)	+	/	20	87	24	13	4
C[C@H]1CN([C@@H](C)CO)C(=O)Cc2cc(NC(=O)CCCCCC(=O)Nc3ccccc3N)ccc2O[C@@H]1CN(C)S(C)(=O)=O	32	11	2	/	/	/	/
CCS(=O)(=O)Nc1ccc2c(c1)C(=O)N(C)[C@H]1CC[C@@H](CC(=O)N3CCOCC3)O[C@H]1CO2	-4	1	-3	/	/	/	/
C[C@@H]1CN([C@H](C)CO)C(=O)c2cc(C#CCC3CCCC3)cnc2O[C@H]1CN(C)C(=O)CN(C)C	/	-75	-2	/	/	/	/
C[C@H](CO)N1C[C@H](C)[C@H](CN(C)Cc2ccc(C(F)(F)F)cc2)Oc2ccc(NS(=O)(=O)c3ccccc3)cc2C1=O	104*	0	13	76	70	-9	11
CCC(=O)N1C[C@@H](C)[C@@H](OC)CN(C)C(=O)c2cc(NC(=O)c3ccccc3)ccc2OC[C@H]1C	-12	4	/	/	/	/	/
COc1ccccc1-c1ccc([C@@H]2[C@@H](C#N)N(C(=O)NC(C)C)[C@@H]2CO)cc1	99*	-9	-2	96*	37	6	38*
O=C(C[C@@H]1CC[C@@H]2[C@H](COC[C@H](O)CN2CC2CCCCC2)O1)NCc1ccc(F)cc1	?	/	-1	31	-19	-6	16
Cc1ccc(S(=O)(=O)Nc2ccc3c(c2)C(=O)N([C@@H](C)CO)C[C@H](C)[C@@H](CN(C)S(=O)(=O)c2ccc(C)cc2)OCCCC[C@H](C)O3)cc1	106*	-76	/	108*	85	-19	-17
CC(=O)N(C)C[C@H]1Oc2cc(-c3ccc(C)cc3)ccc2S(=O)(=O)N([C@@H](C)CO)C[C@H]1C	12	-2	-13	/	/	/	/
C[C@H]1CN([C@@H](C)CO)S(=O)(=O)c2ccc(C3=CCCCC3)cc2O[C@H]1CN(C)S(C)(=O)=O	64	20	0	/	/	/	/
C[C@H]1CN([C@@H](C)CO)C(=O)c2cc(C3=CCCC3)cnc2O[C@H]1CN(C)Cc1cccnc1	/	13	2	/	/	/	/
N#C[C@H]1[C@@H](c2ccccc2C2=CCCC2)[C@@H](CO)N1C(=O)Cc1ccncc1	/	-9	-4	/	/	/	/
CN1CCN(C(=O)C[C@H]2CC[C@@H]3[C@H](COC[C@H](O)CN3S(=O)(=O)c3cccc(Cl)c3)O2)CC1	-18	0	/	/	/	/	/
C[C@@H]1CCCCO[C@@H](CN(C)Cc2ccc(C(F)(F)F)cc2)[C@@H](C)CN([C@@H](C)CO)C(=O)c2cc(NS(=O)(=O)c3cccs3)ccc2O1	93	-32	0	/	/	/	/
C[C@H]1CN([C@@H](C)CO)C(=O)c2cc(NC(=O)CCN3CCOCC3)ccc2O[C@H]1CN(C)C(=O)NC1CCCCC1	/	5	0	/	/	/	/
CN(C)C(=O)c1cccc(-c2ccc3c(c2)[C@@H]2[C@@H](CCN2S(=O)(=O)c2cn(C)cn2)[C@@H](CO)N3)c1	?	16	-8	103*	40	14	-9
CO[C@H](CN(C)C(=O)C1CCOCC1)[C@H](C)CN(C(=O)Nc1ccc(C(F)(F)F)cc1)[C@H](C)CO	113*	12	/	104*	39	11	45*
CN1C(=O)c2cc(NC(=O)c3cccc(F)c3)ccc2OC[C@H]2O[C@@H](CC(=O)N3CCc4ccccc4C3)CC[C@@H]21	63	-40	9	/	/	/	/
CO[C@H]1CN(C)C(=O)c2cc(NS(=O)(=O)c3cccc(F)c3)ccc2OC[C@@H](C)N(Cc2cc(F)ccc2F)C[C@H]1C	?	-33	11	111*	76	-8	52*
C[C@@H]1CCCCO[C@@H](CN(C)S(=O)(=O)c2ccccc2)[C@H](C)CN([C@@H](C)CO)C(=O)c2cc(NC(=O)Nc3ccc(F)cc3)ccc2O1	104*	-36	11	107*	38	1	-9
SMILES	T cruzi growth-1	Pf Dd2 growth	C diff growth	T cruzi growth-2	T cruzi growth-3	NIH3T3 tox	3T3 cytotox 2
COc1ccc(NC(=O)N(C)C[C@H]2Oc3cc(-c4ccncc4)ccc3S(=O)(=O)N([C@H](C)CO)C[C@@H]2C)cc1	63	-17	0	/	/	/	/
CC(=O)N1CCCCN2[C@@H](CO)[C@@H](c3ccc(-c4cccc(C)c4)cc3)[C@@H]2C1	?	22	-6	53	50	42*	62*
C[C@H](CO)N1C[C@H](C)[C@H](CN(C)Cc2ccncc2)OCCCC[C@H](C)Oc2ccc(NS(=O)(=O)c3ccccc3)cc2C1=O	0	4	0	/	/	/	/
Cc1ccccc1-c1ccc([C@@H]2[C@H](CO)N3CCCCN(C(=O)Nc4ccc(F)cc4)C[C@@H]23)cc1	103*	-25	-99*	92	107*	117*	103*
COc1cccc(-c2ccc(C3[C@@H]4CN(S(=O)(=O)c5ccccc5)C[C@H]3N4)cc2)c1 (stereo partly specified)	/	-30	60	/	/	/	/
C[C@@H]1CN([C@@H](C)CO)S(=O)(=O)c2ccc(C3=CCCCC3)cc2O[C@H]1CN(C)S(C)(=O)=O	4	2	-12	/	/	/	/
O=C(Nc1ccccc1)N1CCCCN2[C@H](C1)[C@H](c1ccc(C#Cc3cccnc3)cc1)[C@@H]2CO	110*	-25	12	70	-15	0	7
